# FUS yeast rescue: qHTS for Suppressors of FUS Proteinopathy: Primary screen using FUS-linked yeast assay; 0.24% of 390,000 active; S. cerevisiae FUS-expressing, growth rescue, OD600, 24 h; AID 1347120, 2019; Potency, µM (titrated, usually from 76.6 µM), usual class: activators;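 also: plate controls were DMSO vehicle for no effect and reference control for full effect; nearly all actives have a fitted effect of over 55% in size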
#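 Restored growth of FUS-toxic S. cerevisiae, read as 600 nm absorbance after 24 h at 30C in galactose medium (starting OD 0.005). Controls CP55940 and DMSO.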
# TDP43 rescue: qHTS of TDP-43 Inhibitors | TDP-43 expressing yeast growth rescue, BacTiter-Glo, 24 h | Potency, µM (top dose mostly 46.1 µM), inactives show at the highest dose growth rescue (activation), actives largely listed as activators | 1.8% of 410,000 active | AID 652104, 2013; also: % of control where 0% means no effect; nearly all actives have a fitted effect of over 50% in size
#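 In this qHTS, compounds that restore growth of yeast expressing TDP-43 appear as activators. Cells (OD600=0.02, galactose medium, raffinose-pregrown) are incubated with compound 24 hr at 30 deg C and growth is quantified by BacTiter-Glo.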
# Abeta rescue: qHTS for compounds that reverse cellular toxicity of Amyloid beta (A-beta) peptide in yeast: Primary Screen; yeast expressing A-beta42, growth rescue, OD600, 48 h; response scale: 0% DMSO, 100% iron-clioquinol control; Potency, µM (top dose mostly 46.1 µM), actives largely listed as activators; AID 1347071, 2019; 0.063% of 410,000 active; also: nearly all actives have a fitted effect of over 55% in size
#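 Yeast A-beta toxicity model in growth medium with pinned compounds, 48 h at 30 C; growth read as absorbance at 600 nm. Normalized to FeCl3/clioquinol equimolar mix (positive) and DMSO (negative).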
# aSyn yeast inh: qHTS of alpha-syn Inhibitors; AID 652106, 2013; Yeast expressing alpha-synuclein, growth rescue, BacTiter-Glo, 24 h; 0.14% of 370,000 active; Potency, µM (highest dose often 46.1 µM), inactives show top-dose growth rescue (activation), hits mostly activators; also: % of control where 0% means no effect; nearly all actives have a fitted effect of over 65% in size
#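 Galactose-induced alpha-syn yeast (OD600=0.02, raffinose-pregrown) + pinned cpd, 24 hr, 30 deg C; growth by BacTiter-Glo luminescence. Growth restoration scores as activation.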
# * marks the source's active call; other numbers are inactive results; i = inactive; ? = inconclusive; . = no result given; ! = not confirmed by another sample; [ ] = dose if it differs, or a comment. Hits are enriched below; roughly 2.1% of the tested compounds scored in any of these assays. Calls follow the shape of the dose curve; as a rule, active = well fitted curve in the direction sought with a large enough effect; inconclusive = small, poorly fitted or top-dose-only effect, or another doubt; inactive = no such curve, though single readings can be large; an effect the other way counts as inactive or inconclusive. Potency is read from the fitted curve at half-maximal effect.
SMILES,FUS yeast rescue,TDP43 rescue,Abeta rescue,aSyn yeast inh
CN(C)c1ccc(C(=O)c2ccccc2)cc1,i,12.6µM*,i,-9.8%
CCN1C(=O)c2ccccc2S(=O)c2ccc(C(=O)N3CCN(c4cc(Cl)ccc4C)CC3)cc21 (stereo not drawn),?,8.8%,i,.
O=C(Cc1ccc(F)cc1)NCCc1csc(-c2ccc(C(F)(F)F)cc2)n1,i,29.1%,i,12.6%
CCN(C(=O)c1cc2c(=O)n3ccccc3nc2s1)C1CCCCC1,i,17.8µM*,i,0.7%
CC1CCCN(S(=O)(=O)c2ccc(C(=O)Nc3nnc(-c4ccco4)o3)cc2)C1 (stereo not drawn),i,27.0%,i,3.5%
NC(=O)c1ccsc1NC(=O)CSc1n[nH]c(N)n1,i,0.0%,i,-7.5%
CC(=O)Nc1cc(-c2ccccc2)cn2c(-c3ccc(F)c(Cl)c3)cnc12,?,?,i,-16.6%
Cc1nc(-c2ccccc2)sc1CCNC(=O)c1ccco1,i,17.8µM*,i,-14.1%
O=C(Cc1cccs1)Nc1ccc(F)c(F)c1,i,?,i,12.5%
O=C(CSc1cccc[n+]1[O-])N1CCCCCC1,i,9.3%,i,0.1%
COc1ccc(-c2nn(C)c3sc(C(=O)N4CCN(c5cccc(C)c5C)CC4)cc23)cc1OC,i,17.1%,i,.
CC(=O)N1CCc2c(sc(NC(=O)CSc3ccccc3)c2-c2nc3ccccc3s2)C1,?,23.4%,i,3.98µM*
O=S(=O)(Nc1ccc(F)cc1Cl)c1ccc(-c2cnc(C3CC3)o2)cc1,i,35.5µM*,?,?
Cc1csc(NC(=O)Cc2ccc(Br)cc2)n1,i,10µM*,i,-11.4%
CC(C)Oc1ccc(F)cc1-c1cc(C(=O)NCc2cccs2)[nH]n1,?,35.5µM*,i,27.9%
CC(=O)Nc1cc(-c2ccc(F)cc2)cn2c(-c3ccc(F)c(Cl)c3)cnc12,i,20µM*,i,-15.1%
Cc1ccc(/C(N)=N/OC(=O)c2ccco2)cc1,i,?,i,-17.5%
CN(C)/C=N/c1nc2nccc(-c3ccccn3)n2n1,i,10.4%[9.22 µM],i,-2.4%
CN(Cc1ccccc1F)C(=O)Cn1c(-c2cncs2)nc2ccccc21,i,.,.,.
CC1(C)NC(=O)N(CCCCOc2ccc(Cl)cc2)C1=O,i,-13.4%,i,10.9%
CC(C)c1ccc(C(=O)Nc2cc(-c3ccccc3F)nn2-c2ccccc2)cc1,i,2.5%,i,.
O=C(C1CCC1)N1CCCc2cc(S(=O)(=O)Nc3ccc(F)cc3)ccc21,i,18.6%,i,.
Cc1ccc(-c2csc3ncn(Cc4ccc(C(=O)O)cc4)c(=O)c23)cc1C,i,20µM*,i,?
Cc1ccc(C(=O)NC(=S)NCc2ccccc2)cc1,i,15.8µM*,?,-8.6%
O=S(=O)(c1ccc(Cl)cc1)c1snnc1-c1ccccc1,i,?,i,-5.3%
SMILES,FUS yeast rescue,TDP43 rescue,Abeta rescue,aSyn yeast inh
CCOc1ccccc1NC(=O)CCC(=O)Nc1ccccc1OCC,i,12.3%,i,-2.6%
CC(C)(C)c1ccc(C(=O)O/N=C(\N)c2ccccc2)cc1,i,3.16µM*,i,-48.8%
Cc1cc(C)n2nc(NCc3cccc(Br)c3)nc2n1,i,14.1µM*,i,1.6%
O=C1ON=C(c2ccccc2)/C1=C/c1ccc(O)c(O)c1,i,?,i,5.01µM*
Cc1cc(C)c(NC(=O)CNC(=O)COC(=O)Cc2cccs2)c(C)c1,i,11.2µM*,i,-1.4%
Cc1csc2c(N3CCN(C(=S)Nc4ccc(C(F)(F)F)cc4)CC3)ncnc12,i,6.1%,i,-2.8%
C#CCNC(=O)C[C@H]1C[C@@]2(C(=O)OC)C(=C[C@H](C(C)C)O[C@@H]2C2CC2)N(CCc2ccc(OC)c(OC)c2)C1=O,i,.,.,.
Cc1cc(-c2ccc(S(=O)(=O)Nc3ccc(Cl)cc3C)cc2)on1,i,15.8µM*,i,.
COC(=O)CCCn1c(C)cc(C(=O)CCl)c1C,i,20µM*,i,-34.7%
Cc1ccc(S(=O)(=O)NCCc2sc3nc(-c4ccccc4)nn3c2C)cc1C,i,12.6µM*,?,.
O=C(COCc1cc(-c2ccc(F)cc2)on1)Nc1cc(Cl)cc(Cl)c1,i,12.9%,i,.
COc1ccc(-n2nc(C(=O)NCC(=O)N3CCCCCC3)c3ccccc3c2=O)cc1,i,0.0%,i,2.9%
COc1ccc(C2=CC(=O)C[C@H](c3ccc4c(c3)OCO4)C2)cc1,i,11.2µM*,i,-0.3%
CN1C(=O)c2cc(NC(=O)C3CCCCC3)ccc2OC[C@H]2O[C@@H](CC(=O)NC3CCCC3)CC[C@H]21,i,.,.,.
COc1ccc(-c2nc3ccccc3o2)cc1NC(=O)c1cccc2c(Cl)cccc12,i,10.0%,i,.
CC(C)(C)N1C(=O)[C@H]2[C@@H](c3ccc(Br)cc3)N3C(=O)N(c4ccccc4)C(=O)[C@@]3(Cc3ccccc3)[C@H]2C1=O,?,-4.4%,i,13.8%
Cc1cccc(C(=O)OCc2cc(=O)n3ccsc3n2)c1,i,17.8µM*,i,.
COCCNC(=O)c1c(NC(=O)c2cc(=O)c3cc(C)cc(C)c3o2)sc2c1CCCC2,i,17.9%,i,.
CC(C)C(=O)Nc1ccc(/C=C2\C=Cc3ccccc32)cc1,.,.,.,0.6%
O=C(Cn1ncn2c(cc3ccccc32)c1=O)NCc1ccc(F)cc1,i,1.5%,i,.
O=C(c1ccc(Cl)cc1)N1CCC(C(=O)N2CCCc3ccccc32)CC1,.,14.1µM*,i,-1.6%
Cc1ccc(S(=O)(=O)NC(=O)c2ccccc2F)cc1,i,?,i,15.8%
COC(=O)[C@]12C[C@H](CC(=O)NCc3ccc(C)o3)C(=O)N(Cc3ccccc3)C1=C[C@H](COCc1ccccc1)O[C@@H]2C,35.5µM*,.,.,.
O=[N+]([O-])c1ccc2c(c1)C=C/C2=C/c1ccccc1,.,.,.,-8.6%
COc1cccc(/C=C2\SC(N3CCC(C)CC3)=NC2=O)c1OC,i,?,i,1.4%
SMILES,FUS yeast rescue,TDP43 rescue,Abeta rescue,aSyn yeast inh
O=S(=O)(Nc1cccc(C(F)(F)F)c1)c1ccc(-c2cnc(C3CC3)o2)cc1,i,25.1µM*,i,.
COC(=O)c1ccc(Cn2nc([N+](=O)[O-])c(Br)c2C)cc1,i,14.1µM*,?,?
O=C(CSc1nc2ccccc2n1-c1ccccc1)Nc1ncc(Cl)cc1Cl,i,22.4µM*,i,7.6%
O=C1c2ccccc2CCC12N=NCC2c1ccc(Br)cc1 (stereo not drawn),i,12.6µM*,i,.
Cc1cc2occ(CC(=O)N(C)CC(=O)Nc3c(C)cccc3C)c2cc1C,i,25.6%,i,9.4%
Cc1cccc(CNC(=O)Cc2csc3ccccc23)c1,i,?,i,20µM*

# Source: PubChem (National Center for Advancing Translational Sciences (NCATS))
